# Compounds with a hit are over-represented: about 2.3% of the library has one in this group of screens.
# 697 NFkB inh = lowers PMA/ionomycin-induced NF-kB signal in 697 B cells; 697 B-cell NF-kB luciferase reporter, 16 h; 0.33% of 330,000 active; inhibition, % at 4 µM; in the data active = inhibition above about 35%
# Gli-Sufu antag = blocks Gli-Sufu signaling in a luciferase reporter | Sufu-KO-LIGHT fibroblasts, Gli luciferase reporter luminescence | inhibition, % at 5 µM | 0.74% of 340,000 active;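 active = inhibition above about 55%, limit read from the data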;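 also: 0% = DMSO-treated cells and 100% = wells with medium but no cells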
# Shn3 3UTR inh = Schnurri-3 reporter inhibition in Clone20 osteoblasts | Clone20 osteoblast Shn3 3'UTR firefly luciferase, 24 h | inhibition, % at 12.5 µM | 0.52% of 360,000 active | AID 588674;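 active = mean inhibition of at least 75% with every replicate also reaching 75%; inconclusive = mean inhibition at least 75% but some replicate below; inactive = mean inhibition below 75%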;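 also: 0% = median of neutral control wells and 100% = pilot-screen positive control compound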
# aSyn UTR inh = 5' untranslated region of α-synuclein, MLPCN primary screen; alpha-synuclein 5'UTR reporter, inhibitor activity; 0.82% of 300,000 active; inhibition, % (tested at 7.5 µM); AID 1813; in the data active = inhibition above about 60%; inconclusive = no clear call, values can overlap the other calls;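 also: H4 neuroglioblastoma cells stably carrying SNCA 5'UTR luciferase fusion; 0% = DMSO wells and 100% = positive control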
# H9c2 TAG inh = reduces triacylglycerol accumulation in H9c2 cells. Nile Red lipid (TAG) fluorescence; cells loaded with 200 µM oleic acid. inhibition, % at 12.5 µM. 0.66% of 230,000 active. AID 651582;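 active = pattern-corrected inhibition of lipid staining of at least 50% with the nuclear-stain viability signal not falling by more than 50%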;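 also: 0% = DMSO wells and 100% = triacsin C control wells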
# Jurkat NFkB inh = inhibitors of the PMA/ionomycin-induced NF-kB reporter in Jurkat cells. inhibition, % at 4 µM. 0.53% of 330,000 active. PMA/ionomycin-induced NF-kB luciferase reporter, luminescence; in the data active = inhibition above about 50%
# Numbers without * were called inactive; ? = inconclusive; nt = not tested or not shown; ! = not confirmed by another sample.
SMILES,697 NFkB inh,Gli-Sufu antag,Shn3 3UTR inh,aSyn UTR inh,H9c2 TAG inh,Jurkat NFkB inh
COc1cccc(C(=O)Oc2c(Br)cc(Br)cc2/C=N/NC(=O)c2cc(C)[nH]n2)c1,29.6,15.1,81.9,64.3*,18.9,13.4
CS(=O)(=O)c1ncc(Cl)c(C(=O)Nc2ccc(OC(F)F)cc2)n1,-24.0,29.3,93.2*,-48.9,nt,12.7
NC(=S)n1[nH]c(-c2ccc([N+](=O)[O-])cc2)c(N=Nc2ccc(Cl)cc2)c1=O,nt,59.8*,81.0,nt,11.7,nt
CC(C)=CCc1c(O)cc2oc3c(CC=C(C)C)c(O)c(O)c(CC=C(C)C)c3c(=O)c2c1O,-43.1,28.1,84.7,62.2*,nt,-7.3
O=C1C=CC(=O)c2c(O)c(N3CCN(CCOCCO)CC3)c(Br)c(O)c21,nt,36.0,92.9*,nt,100.7*,nt
CN(C)CCn1cnc2c(c1=N)C(c1ccccc1)c1ccc3ccccc3c1O2 (stereo not drawn),-19.4,14.9,20.1,90.4*,nt,18.3
Cc1onc(-c2ccccc2Cl)c1C(=O)OCC(=O)Nc1cccc(S(=O)(=O)N(C)C)c1,-8.1,8.9,20.4,2.2,-11.3,4.2
CCOC(=O)C1=C(C)N=C2SCCC(=O)N2C1c1sccc1C (stereo not drawn),-12.7,4.4,3.8,0.4,nt,-17.7
O=Cc1cn(-c2ccccc2)nc1-c1ccccc1,-4.9,-34.7,-34.7,-0.3,nt,-22.2
COc1ccccc1C(NC(C)=O)c1cc(Cl)c2cccnc2c1O (stereo not drawn),-13.0,-7.2,?,67.5*,nt,3.4
CC(C)(C)c1ccc2c(c1)OC(C(=O)N/N=C\c1ccncc1)CO2 (stereo not drawn),-0.4,-4.0,12.4,5.2,-19.7,-7.0
O=C(NNC(=O)c1ccccc1OCc1ccc(F)cc1)c1ccccc1O,-30.6,24.1,65.1,67.5*,3.2,17.3
CC(C)(C)c1ccc(OCC(=O)N/N=C/c2cc(Br)ccc2OC(=O)c2ccco2)cc1,20.8,-10.1,51.3,82.9*,15.6,-1.7
CSc1ccccc1C(=O)NCCSC(C)(C)C,14.2,-11.5,-9.0,8.5,nt,4.1
COc1ccc(NC(=O)c2cc3c(-c4ccc(OC)c(OC)c4)nn(C)c3s2)cc1OC,17.0,6.2,3.9,-69.6,79.1*,-5.6
COc1ccc(NC(=O)c2sc3ncnc(N4CCN(c5ccccn5)CC4)c3c2C)cc1Cl,-36.5,46.6,88.3*,15.9,nt,14.1
Clc1nc2ccccc2cc1-c1nnn(-c2ccccc2Br)n1,-72.6,-44.7,-70.1,-127.9,3.7,-19.3
Cc1c(C(=O)N(Cc2cccc(Br)c2)C2CCS(=O)(=O)C2)oc2ccccc12 (stereo not drawn),-39.5,-17.5,86.4*,3.3,nt,-16.7
CC(C)Oc1ccc(/C=N/NC(=O)C(CSCc2ccccc2)NC(=O)c2ccc([N+](=O)[O-])cc2)cc1 (stereo not drawn),-3.4,22.2,16.7,9.8,53.8*,15.6
O=C(CSc1n[nH]c(-c2ccccn2)n1)Nc1ccc(F)cc1,1.2,-5.4,82.2,72.8*,nt,-5.4
Cc1ccc(CSc2nnc(SCC(=O)N/N=C/c3ccccc3OCC(=O)O)s2)cc1,19.5,-33.9,2.5,61.7*,-6.6,-52.4
CCCCn1c(N)c(N(CC(C)C)C(=O)c2ccc(N3C(=O)c4ccccc4C3=O)cc2)c(=O)[nH]c1=O,-0.8,-1.8,-21.2,15.0,4.7,6.7
CCN(CC)C(=O)c1cn(-c2cccc(OC)c2)c(=O)c2ccccc12,3.9,-0.5,-13.7,3.7,nt,-17.1
CC1C(=O)N(Cc2cn(CCC3OCCCO3)nn2)CCS(=O)(=O)N1Cc1ccc(-c2ccc(Cl)c(Cl)c2)cc1 (stereo not drawn),nt,nt,92.0*,nt,-3.1,nt
COc1ccccc1NC(=O)CNC(c1ccccc1)c1ccccc1,-18.4,-1.0,9.3,1.2,nt,-12.5
SMILES,697 NFkB inh,Gli-Sufu antag,Shn3 3UTR inh,aSyn UTR inh,H9c2 TAG inh,Jurkat NFkB inh
CN1CCN(Cc2nc3ccccc3c(=O)n2Cc2nc(-c3ccc4ccccc4c3)cs2)CC1,nt,8.1,92.9*!,23.0,-1.3,nt
COC(=O)COc1cccc2c(=O)n(CC(=O)N3CCC(C)CC3)ccc12,3.2,8.2,22.3,2.9,1.1,-10.0
Cc1oc2c(c1C(=O)c1ccc(Cl)cc1)C(=O)C(=O)c1ccccc1-2,nt,-7.7,92.5*,-87.0,-20.9,nt
COc1ccc(C2CC(=O)N3CN(c4ccc(C)c(Cl)c4)CSC3=C2C#N)cc1 (stereo not drawn),-3.6,-15.2,-3.9,-42.2,0.0,4.9
CCCCn1c(N)c(N(CC)C(=O)c2cccc(S(=O)(=O)N3CCCc4ccccc43)c2)c(=O)[nH]c1=O,11.2,-7.0,-3.8,5.3,-8.2,13.6
Nc1nnc(CCS(=O)(=O)c2cc(Cl)ccc2Cl)s1,19.9,5.7,4.4,7.7,nt,-0.3
